Source: PubChem BioAssay (NCI)
About 83,000 compounds went through this panel and 20% of them were active in at least one assay; those are over-represented in the sample as a whole.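 Values shown are percent growth following 48 h exposure of cells in 96-well plates to a single concentration of compound; below 10 was considered active.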 Unmarked numbers belong to inactive results. Active and inactive are the calls of the source.

tested on: ACHN renal; experiment: NCI-60 one-dose screen, 48 h (100 = growth as untreated, 0 = no growth, -100 = all killed); conditions: 10 µM unless noted
Protocol: Growth inhibition of the ACHN human tumor cell line is measured as a screen for anti-cancer activity. Cells are grown in 96 well plates and exposed to the test compound for 48 hours. Compounds are tested at a single concentration, which is 10^-5 M for most compounds. The reported endpoint is percent growth (GI% or GIPRCNT), where numbers from 0 - 100% represent growth inhibition, and numbers from -100% - 0 represent cell death. For example, a value of 40 represents 60% growth inhibition. A value of 0 means no net growth occurred over the course of the experiment. A value of -40 indicates 40% of cells at the beginning of the experiment died by the end of the experiment. A value of -100 means all cells are dead at the end of the experiment.
NCI-60 Human Tumor Cell Lines Screen was performed using the standard one-dose NCI protocol, which is described in more detail at https://dtp.cancer.gov/discovery_development/nci-60/default.htm.
Compounds with GIPRCNT values below 10 were considered active. Activity score was based on GIPRCNT using the following formula: […]
Score is 0 for GIPRCNT values of 100 or above, 50 for GIPRCNT values of 0, and 100 for GIPRCNT values of -100.

Row | Structure (SMILES) | growth
1 | Cn1c(Nc2ccc(C(F)(F)F)cc2)nc2cc(Oc3ccnc(-c4ncc(C(F)(F)F)[nH]4)c3)ccc21 | 42.2%
2 | Cc1cc(O)c2c(c1)C1OC(=O)CCCCCN1C1=C2C(=O)c2cccc(OC3CC(O)C(O)C(C)O3)c2C1=O (stereo not given) | 69.1%
3 | N#Cc1c(-c2ccc(C(F)(F)F)cc2)cc(NCC2CCS(=O)(=O)CC2)n2c1nc1ccccc12 | 86.8%
4 | COc1cc2c(cc1OCCCCCCN1CCN(c3ncnc4ccccc34)CC1)N=CC1CCCN1C2=O (stereo not given) | 0.483% (active)
5 | COc1ccc2nc3cc(Cl)ccc3c(Nc3ccc(N(C)C)cc3)c2c1 | 100%
6 | COc1ccc(Br)cc1NC(=O)Nc1cccc2c1ccn2Cc1ccnc(N)c1 | 24.1%
7 | CS(=O)(=O)N1CCc2c(-c3cnc(N)nc3)nc(N3CCOCC3)nc21 | 0.427% (active)
8 | ClCc1ccc(-c2ccc(Cn3cnc4c(Cl)nc(Cl)nc43)cc2)cc1 | -21% (active)
9 | O=C(c1c(F)ccc(NS(=O)(=O)N2CC[C@@H](F)C2)c1F)c1c[nH]c2ncc(-c3cnc(C4CC4)nc3)cc12 | 34.5%
10 | O=C(NC1CCNCC1)c1[nH]ncc1NC(=O)c1c(Cl)cccc1Cl | 66.5%
11 | O=[N+]([O-])c1cc(Br)cc2c1[nH]c1ccc(Br)cc12 | 32.9%
12 | N#Cc1c(C(F)(F)F)cc(Nc2ccc3nc(NCCN4CCCC4)oc3c2)n2c1nc1ccccc12 | 83%
13 | O=C1C=CC2(NN=C(c3ccccc3)N2c2ccccc2)c2cccc(O)c21 (stereo not given) | 55.2%
14 | CSc1nc2ncnc(SC)c2[nH]1 | 103%
15 | Nc1cc2c(cc1Br)-c1c(C(=O)O)cccc1C2O (stereo not given) | 108%
16 | Cc1cc2c(-c3nc4ccccn4c3NC34CC5CC(CC(C5)C3)C4)c(O)c(O)cc2c(O)c1-c1c(C)cc2c(-c3nc4ccccn4c3NC34CC5CC(CC(C5)C3)C4)c(O)c(O)cc2c1O | 7.04% (active)
17 | CNC(=O)c1nn(C)c2c1C(C)(C)Cc1cnc(Nc3ccc(N4CCN(C)CC4)cc3)nc1-2 | 9.62% (active)
18 | Cn1ccnc1C(=O)/C=C/c1ccc(CC(=O)Nc2ccc(C(F)(F)F)cc2)cc1 | 27.9%
19 | Clc1ccc(/C=C/c2cc(N3CCOCC3)c3cc(Cl)c(Cl)cc3n2)cc1 | 94.3%
20 | CN1[C@@H]2CC[C@H]1/C(=C\c1ccccc1)C1=C2[C@@H](c2ccccc2)C(C#N)=C(N)O1 | 97.4%

Row | Structure (SMILES) | growth
21 | CCNC(=O)C#Cc1ccc2c(C(=Nc3ccc(CN(C)C)cc3)c3ccccc3)c(O)[nH]c2c1 | 35.6%
22 | CN1C/C=C\CCOc2cccc(c2)-c2ccnc(n2)Nc2cccc(c2)C1 | -37.9% (active)
23 | Cc1cc(N2CCOCC2)nc(N(CCNc2ccnc3cc(Cl)ccc23)Cc2cccs2)n1 | 1.88% (active)
24 | CN1CCN(c2ccc(C(=O)Nc3n[nH]c4ccc(Cc5cc(F)cc(F)c5)cc34)c(NC3CCOCC3)c2)CC1 | -7.72% (active)
25 | COc1cc2nccc(Oc3ccc(NC(=O)Nc4cc(C)on4)c(Cl)c3)c2cc1OC | 13.7%
26 | COc1c(C(NC(=O)c2ccccc2)c2sccc2C)cc(Cl)c2cccnc12 (stereo not given) | 104%
27 | S=C(NCc1ccc2c(c1)OCO2)N1CCN(c2ncnc3c2oc2ccccc23)CC1 | 19.6%
28 | Cc1cnc(Nc2ccc(OCCN3CCCC3)cc2)nc1Nc1cccc(S(=O)(=O)NC(C)(C)C)c1 | -40.8% (active)
29 | COCC(=O)NC/C=C/c1ccc2ncnc(Nc3ccc(Oc4ccc(C)nc4)c(C)c3)c2c1 | 16.1%
30 | Cc1ccc(Nc2nccc(N(C)c3ccc4c(C)n(C)nc4c3)n2)cc1S(N)(=O)=O | 25.8%
31 | CSc1nc2ncncc2[nH]1 | 104%
32 | c1cn2cc(-c3ccc4cn[nH]c4c3)nc(Nc3ccc(N4CCOCC4)cc3)c2n1 | 39%
33 | CCCCCCC1(/C=N/NC(N)=O)NC(=O)NC1=O (stereo not given) | 105%
34 | C=CCn1c(=O)c2cnc(Nc3ccc(N4CCN(C)CC4)cc3)nc2n1-c1cccc(C(C)(C)O)n1 | 25.4%
35 | CC1(O)CC(c2nc(-c3ccc4ccc(-c5ccccc5)nc4c3)c3c(N)nccn23)C1 (stereo not given) | 31.7%
36 | COc1c(OCCCN2CCOCC2)ccc2c3n(c(=NC(=O)c4cnc(N)nc4)nc12)CCN3 | 8.09% (active)
37 | O=C(O)C1(Cc2cccc(Nc3nccs3)n2)CCC(Oc2cccc(Cl)c2F)CC1 (stereo not given) | 68.4%
38 | O=S1(=O)OC(c2ccc(O)c(Cl)c2)(c2ccc(O)c(Cl)c2)c2ccccc21 | 96.9%
39 | C[C@H](NC(=O)c1c(N)nn2cccnc12)c1cc2cccc(C#Cc3cnn(C)c3)c2c(=O)n1-c1ccccc1 | 20.7%
40 | CCc1nc2ccc(Cc3ccc(C(=O)NO)cc3)cc2c(=O)n1CCc1ccccc1 | -35.3% (active)
